The campaign covered roughly 310,000 compounds. About 14,000 (4.5%) showed an effect of 50% or more. Effects have a minus sign here. The entries come from a sample that favours strong results as a whole.
molecular target: human ether-à-go-go-related gene (hERG) potassium channel (human, UniProt Q12809); assay: primary screen, population patch clamp on CHO cells stably expressing hERG; higher = less effect of the substance
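Further: peak tail current of the secondary pulse compared with the same well before compound.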

Chain of human ether-à-go-go-related gene (hERG) potassium channel (Q12809 whole entry, looked up): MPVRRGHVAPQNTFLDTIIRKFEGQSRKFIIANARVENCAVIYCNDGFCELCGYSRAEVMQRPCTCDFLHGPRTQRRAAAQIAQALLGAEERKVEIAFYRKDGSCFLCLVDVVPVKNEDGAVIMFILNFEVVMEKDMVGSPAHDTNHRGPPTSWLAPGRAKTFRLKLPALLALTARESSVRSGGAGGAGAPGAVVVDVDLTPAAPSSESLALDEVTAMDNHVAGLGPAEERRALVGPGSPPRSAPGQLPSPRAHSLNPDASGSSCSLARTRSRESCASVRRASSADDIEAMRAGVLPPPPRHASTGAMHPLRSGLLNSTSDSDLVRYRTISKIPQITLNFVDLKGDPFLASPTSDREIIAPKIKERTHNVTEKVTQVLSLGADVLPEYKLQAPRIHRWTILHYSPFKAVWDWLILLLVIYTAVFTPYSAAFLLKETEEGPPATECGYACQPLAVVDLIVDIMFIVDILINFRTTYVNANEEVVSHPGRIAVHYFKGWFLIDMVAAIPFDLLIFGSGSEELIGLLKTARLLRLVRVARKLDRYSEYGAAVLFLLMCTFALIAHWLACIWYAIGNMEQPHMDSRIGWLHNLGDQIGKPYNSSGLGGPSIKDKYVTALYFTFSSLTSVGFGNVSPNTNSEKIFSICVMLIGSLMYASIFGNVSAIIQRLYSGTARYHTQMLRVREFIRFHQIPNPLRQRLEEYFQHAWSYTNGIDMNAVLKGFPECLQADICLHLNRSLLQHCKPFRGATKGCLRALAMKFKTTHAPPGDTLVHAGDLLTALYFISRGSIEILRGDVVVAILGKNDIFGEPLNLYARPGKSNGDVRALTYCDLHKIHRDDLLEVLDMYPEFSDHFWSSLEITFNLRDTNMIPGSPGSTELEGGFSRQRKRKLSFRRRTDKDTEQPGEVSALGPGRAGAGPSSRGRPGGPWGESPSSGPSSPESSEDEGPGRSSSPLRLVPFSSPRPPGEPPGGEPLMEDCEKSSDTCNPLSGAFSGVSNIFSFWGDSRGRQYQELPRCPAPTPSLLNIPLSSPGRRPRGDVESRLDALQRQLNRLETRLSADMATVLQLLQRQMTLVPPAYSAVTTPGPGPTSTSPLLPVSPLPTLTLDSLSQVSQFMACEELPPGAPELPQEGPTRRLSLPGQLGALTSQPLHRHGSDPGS

In order of rising “hERG current change (%, negative = inhibition) at 10uM” value:
1. COCCCn1c(=N)c(C(=O)NCc2ccc3c(c2)OCO3)cc2c(=O)n3ccccc3nc21  -83.5%
2. CCOc1ccc(Nc2nc(N)nc(CN3CCN(c4ccccc4F)CC3)n2)cc1  -80.8%
3. N=c1c(C(=O)NCc2ccc3c(c2)OCO3)cc2c(=O)n3ccccc3nc2n1Cc1cccnc1  -80.4%
4. CCOC(=O)c1cc2c(=O)n3ccccc3nc2n(Cc2ccccc2)c1=N  -74.6%
5. CCN1CCc2c(sc3c2c(NCc2ccco2)nc2nnnn23)C1  -73.6%
6. CN1CCc2c(sc3c2c(NCc2ccco2)nc2nnnn23)C1  -71.8%
7. N#C/C(=N\Nc1ccc(Br)cc1)C(=N)N1CCOCC1  -68.9%
8. Cc1cccc(Nc2nc(N)nc(CN3CCN(c4ccccc4F)CC3)n2)c1  -68.2%
9. Cc1ccc(Nc2nc(N)nc(CN3CCN(c4ccccc4F)CC3)n2)cc1  -67.4%
10. CSCCC(NC(=O)c1ccc([N+](=O)[O-])cc1Cl)C(=O)OC(C)C(=O)NCc1ccco1 (stereo not drawn)  -61.7%
11. COc1ccc(CNC(=O)c2cc3c(=O)n4ccccc4nc3n(Cc3cccnc3)c2=N)cc1  -58.6%
12. CSCCC(NC(=O)c1ccc([N+](=O)[O-])cc1Cl)C(=O)OCC(=O)NCCCc1ccccc1 (stereo not drawn)  -57.8%
13. Nc1nc(CN2CCN(c3ccccc3F)CC2)nc(Nc2ccccc2)n1  -57.1%
14. N#C/C(=N\Nc1ccc([N+](=O)[O-])cc1)C(=N)N1CCOCC1  -54.2%
15. COc1cc2c(cc1OC)-c1c(OC)c(OC)c(OC)c3ccnc(c13)C2=O  -53.8%
16. CSCCC(NC(=O)c1ccc(Cl)cc1Cl)C(=O)OC(C)C(=O)NCc1ccco1 (stereo not drawn)  -51.8%
17. CC(CNc1ccc([N+](=O)[O-])cc1)NC(=O)c1ccccc1Br (stereo not drawn)  -50.6%
18. COC(=O)c1sc(S(=O)(=O)NCc2ccccc2)c(C(=O)OC)c1C  -50.4%
19. CCOc1cc(-c2nccc3cc(OC)c(OC)cc23)cc(OCC)c1OCC  -46.8%
20. O=C(Nc1ccccc1N1CCCC1)C1CC(=O)N(Cc2ccccc2)C1 (stereo not drawn)  -44.4%
21. O=C(NCCNc1ccc([N+](=O)[O-])cc1)c1ccccc1Br  -43.3%
22. COc1ccc(CNC(=O)Cn2nc(Cc3cccnc3)c3ccccc3c2=O)cc1  -43.3%
23. c1coc(CNc2ncnc3sc4c(c23)CCCCC4)c1  -39.4%
24. COc1ccccc1Nc1nc(N)nc(CN2CCN(c3ccccc3F)CC2)n1  -35.9%
25. COc1cc2c(cc1OC)-c1c(OC)c(OC)cc3ccnc(c13)C2=O  -30.7%
26. Cc1nc(NCc2ccco2)c2c3c(sc2n1)CCC3  -24.3%
27. CSCCC(NC(=O)c1ccc(Cl)cc1)C(=O)OCC(=O)NCc1ccco1 (stereo not drawn)  -23.8%
28. CN1CCN(c2ccc3c(c2)S(=O)(=O)c2ccccc2C3=O)CC1  -23.4%
29. CCOC(=O)c1ccccc1NC(=O)CN(c1ccccc1)S(=O)(=O)N(C)C  -19.9%
30. O=C(CSc1nc2c(c(=O)n1-c1ccc(Cl)cc1)SCC2)NCc1ccco1  -19.4%
31. COC(=O)c1sc(S(=O)(=O)NCc2cccs2)c(C(=O)OC)c1C  -19.1%
32. CSCCC(NC(=O)c1ccc([N+](=O)[O-])cc1Cl)C(=O)OCC(=O)NCC(F)(F)F (stereo not drawn)  -16.7%
33. CCCCOc1cccc(C(=O)N(Cc2ccccc2)C2CCS(=O)(=O)C2)c1 (stereo not drawn)  -14.2%
34. CC(C)C1Oc2ccccc2N(CC(=O)N(Cc2ccccn2)C2CC2)C1=O (stereo not drawn)  -13.6%
35. COc1cccc(CNC(=O)COc2ccc(C(=O)c3ccccc3)cc2)c1  -11.7%
36. CN1CCc2c(sc3nc(SCC(=O)NCc4ccco4)n(-c4ccccc4)c(=O)c23)C1  -10.6%
37. CC1(C)SC(=S)N(/N=C/c2ccc(O)cc2)C1N(O)C(=O)Nc1ccc([N+](=O)[O-])cc1 (stereo not drawn)  -10.2%
38. CC(N)Cc1cn(Cc2ccccc2)c2ccccc12.Cl (stereo not drawn)  -7.76%
39. N#C/C(=N\Nc1ccccc1)C(=N)N1CCOCC1  -7.71%
40. COc1ccc(CNC(=O)C2CCCN(S(=O)(=O)N3CC(C)CC(C)C3)C2)c(OC)c1 (stereo not drawn)  -6.97%
41. Fc1ccccc1N1CCN(Cc2nc(-c3ccccc3)no2)CC1  -6.65%
42. O=C(NCc1ccc2c(c1)OCO2)c1cnc2ccccn2c1=O  -6.29%
43. CSCCC(NC(=O)c1ccc(Cl)cc1Cl)C(=O)OCC(N)=O (stereo not drawn)  -5.4%
44. O=C(CCn1c(=O)c2ccccc2n(Cc2cccnc2)c1=O)NCc1ccc2c(c1)OCO2  -5.1%
45. O=C(NCc1ccco1)c1ccc([N+](=O)[O-])cc1Cl  -3.96%
46. CC(=O)Nc1ccc(NCc2ccc(C)s2)cc1  -3.79%
47. O=C(OC(C(=O)NC1CCCC1)c1ccccn1)c1cccs1 (stereo not drawn)  -3.4%
48. C=CCN1C(=O)C(Cc2ccccc2)SC1=Nc1ccc(C(=O)O)cc1 (stereo not drawn)  -3.37%
49. CSCCC(NC(=O)c1ccc([N+](=O)[O-])cc1Cl)C(=O)OCC(=O)N(C)C (stereo not drawn)  -2.34%
50. Cc1nc2ccccc2c(=O)n1NC(=O)/C=C/c1ccc(Br)cc1  -1.3%
51. COc1ccc(S(=O)(=O)N/N=C(/C)c2ccncc2)cc1OC  -1.27%
52. Cc1nc2ccccn2c1C(=O)NCc1ccc2c(c1)OCO2  -0.471%
53. CCn1c(SCC(=O)Nc2ccc(OCc3ccccc3)cc2)nnc1-c1ccco1  -0.171%
54. CCOC(=O)/C(=C\c1c[nH]c2ccccc12)NC(C)=O  0.157%
55. CCCNC(=O)CSc1nccn1Cc1ccco1  0.203%
56. CCCn1c(=O)c(Cc2ccccc2)c(O)c2ccccc21  1.06%
57. CC(CNC(=O)c1ccccc1[N+](=O)[O-])NC(=O)c1ccccc1[N+](=O)[O-] (stereo not drawn)  1.57%
58. CC(C)c1nc(-c2ccc([N+](=O)[O-])cc2)cs1  1.87%
59. CCN1CCc2c(sc(NC(=S)NC(=O)c3ccco3)c2C(N)=O)C1  2.95%
60. CSCCC(NC(=O)c1ccc([N+](=O)[O-])cc1Cl)C(=O)OCC(=O)N1CCN(C(C)=O)CC1 (stereo not drawn)  3.12%
61. Cc1nonc1NC(=O)CSc1nc(CCC2CCCC2)nc2ccccc12  3.64%
62. Cc1nnc(NC2=NCCC2)o1  3.71%
63. Cc1cccc(Nc2nc(N)nc(CC(=O)CSc3ccc(Cl)cc3)n2)c1  4.27%
64. C/C(=N\Nc1ccc([N+](=O)[O-])cc1)c1ccc(N2CCOCC2)cc1  4.46%
65. CC(=O)CCc1c[nH]c2c(C(=O)O)cccc12  5.11%
66. CCOc1ccccc1Nc1nnc(SCC(=O)Nc2cc(C)on2)s1  6.14%
67. Cc1ccc(OCC(=O)NN2C(=O)c3ccccc3C2=O)c(C)c1  6.34%
68. COC(=O)c1c(S(=O)(=O)NCc2ccccc2)sc(C(=O)O)c1C  6.81%
69. CCn1cc(CCC(=O)NCc2cccc(OC)c2OC)c2ccccc21  8.51%
70. COCCCn1c(C(=O)Nc2ccc3c(c2)OCO3)cc2c(=O)n3ccccc3nc21  8.51%
71. Cc1ccc(-c2noc(CN3CCN(c4ccccc4F)CC3)n2)cc1  8.71%
72. CCOC(=O)CNc1ncnc2nc[nH]c12  9.53%
73. Cn1c(NN)nc2sc3c(c2c1=O)CC(C)(C)OC3  9.89%
74. CCc1noc(C)c1C(=O)NC1CCCc2c1cnn2-c1ccc(C(C)(C)C)cc1 (stereo not drawn)  10.2%
75. CCc1ccc(OCC(=O)NNC(=O)c2c(CC)noc2C)cc1  10.8%
76. COc1ccc(N/N=C(\C#N)C(=N)N2CCOCC2)cc1  11.4%
77. COc1ccc(Cn2c(=S)[nH]c3cc(C(=O)NCc4cccnc4)ccc3c2=O)cc1  12.3%
78. Cc1csc(NC(=O)c2sccc2C)n1  12.7%
79. N#C/C(=N\Nc1ccc([N+](=O)[O-])cc1)C(N)=S  13.4%
80. Cc1cc(-c2cc(-c3ccccc3)on2)nc(NC2CCCC2)n1  15.7%
81. CCOc1ccc(Nc2nc(N)nc(CSC(=S)N3CCN(c4ccccc4)CC3)n2)cc1  17.2%
82. Cc1[nH][nH]c(=O)c1C=Nc1ccc(C(F)(F)F)cc1  17.4%
83. Nc1ccn([C@H]2CS[C@@H](CO)O2)c(=O)n1  18%
84. CCCC(=O)C1=C(O)C(C(=O)OC)C(C)(C)CC1=N (stereo not drawn)  19.9%
85. CC(C)[C@H](Nc1ccc(C(F)(F)F)cc1[N+](=O)[O-])C(=O)O.[Cl-]  20%
86. CC(=O)Nc1ccc(S(=O)(=O)Nc2cc3c(cc2C(C)=O)OCO3)cc1  20.7%
87. Cc1nnc(SCC2=C(C(=O)O)N3C(=O)C(NC(=O)Cn4ncc(Cl)c4C)C3SC2)s1 (stereo not drawn)  26.9%
